# SmPrx2 inh = Schistosoma Mansoni Peroxiredoxins (Prx2); Schistosoma mansoni peroxiredoxin 2 (Prx2); S. mansoni Prx2 activity coupled to TGR/GSH (TGR is thioredoxin glutathione reductase), NADPH fluorescence loss, qHTS; Potency, µM; hit rate 0.07% among 65,000; AID 448, 2006
#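 Purified S. mansoni TGR and Prx2 in pH 7.4 phosphate buffer with EDTA and Tween-20 were preincubated with compounds for 15 min. Further NADPH/GSH was added, then a 2.5 mM H2O2 aliquot initiated turnover, followed kinetically by NADPH fluorescence.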
# AmpC det inh = Promiscuous and Specific Inhibitors of AmpC Beta-Lactamase (assay with detergent). hit rate 0.09% among 71,000. P00811. Potency, µM (titrated, usually from 28.7 µM), for the others: at the top dose activity change, negative = inhibition. purified AmpC, nitrocefin hydrolysis with detergent; active = well fitted curve in the direction sought with a large enough effect; inconclusive = small, poorly fitted or top-dose-only effect; note: % is set by controls: 0 for no effect and ±100 for the full control effect
# Target sequence (P00811 whole entry, looked up): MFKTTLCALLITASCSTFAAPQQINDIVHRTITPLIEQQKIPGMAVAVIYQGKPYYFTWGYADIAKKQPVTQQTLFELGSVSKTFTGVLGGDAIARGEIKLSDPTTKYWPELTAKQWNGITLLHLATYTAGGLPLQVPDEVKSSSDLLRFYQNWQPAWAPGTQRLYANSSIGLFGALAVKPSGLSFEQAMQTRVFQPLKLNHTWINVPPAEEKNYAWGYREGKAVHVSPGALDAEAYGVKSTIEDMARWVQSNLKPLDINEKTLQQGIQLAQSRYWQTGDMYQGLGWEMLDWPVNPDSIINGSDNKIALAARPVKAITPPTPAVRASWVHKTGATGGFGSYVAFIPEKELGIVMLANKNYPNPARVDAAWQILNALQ
#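 E. coli AmpC (5.3 nM) in 20 mM phosphate pH 7.0 with 0.01% Triton X-100, preincubated 15 min RT with compound; nitrocefin (2 uL of 800 uM stock) hydrolysis followed by 480 nm absorbance every 20 s over 4 min.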
# Anthrax LT inh = qHTS Assay for Anthrax Lethal Toxin Internalization | Cells, anthrax lethal toxin internalization, FRET ratio (460/530) | Potency, µM (highest dose often 40 µM), inactives show at the highest dose activity change, negative = inhibition, usual class: inhibitors | hit rate 0.67% among 70,000 | AID 912, 2007; note: % is set by controls: 0 for no effect and ±100 for the full control effect; nearly all actives have a fitted effect of over 50% in size
# AmpC nodet inh = Promiscuous and Specific Inhibitors of AmpC Beta-Lactamase (assay without detergent) | AmpC nitrocefin hydrolysis, absorbance 480 nm, no detergent | Potency, µM (highest dose often 28.7 µM), for the others: at the highest dose activity change, negative = inhibition | hit rate 1.8% among 71,000 | P00811; note: % of control where 0% means no effect
#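 Enzyme, pH 7.0 phosphate. Compound titrations were pre-incubated with AmpC for 15 min at room temperature before nitrocefin (stock 800 uM) addition; product formation was recorded at 480 nm every 20 s for 4 min.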
# An asterisk follows results filed as active; u = inconclusive; x = not tested or not shown; [ ] = remark or other dose. Compounds with a hit are over-represented: about 2.6% of the library has one in this group of screens. Unless noted, calls come from the whole dose curve. Potency is the fitted concentration of half-maximal effect.
SMILES,SmPrx2 inh,AmpC det inh,Anthrax LT inh,AmpC nodet inh
O=C(Nc1ccccc1)C1=C(O)CC(c2ccoc2)CC1=Nc1ccccc1 (stereo not drawn),x,-2.0%,u,-13.5%
COc1cc(C2c3c(oc4ccc(C)cc4c3=O)C(=O)N2c2cc(C)ccn2)cc(OC)c1OC (stereo not drawn),>57,-1.5%,13.6%,93.7%
N#CCCS(=O)(=O)c1nnnn1-c1ccccc1,u,-7.2%,10µM*,0.5%
C/C(=C\C(=O)c1ccc(C)cc1)Nc1cccc(O)c1,x,9.2%,10µM*,-6.5%
CC1=C(C(=O)Nc2ccccc2)C(c2ccco2)C(C#N)=C(SCC(=O)OC(C)C)N1 (stereo not drawn),x,5.8%,u,15.8%
CN[C@H](Cc1ccccc1)c1cccc(OC)c1O,>57,1.5%[5.75 µM],-4.4%[8 µM],1.9%[5.75 µM]
CCN(CC)S(=O)(=O)c1ccc(NC(=O)Cn2c(=O)sc3ccccc32)cc1,>57,0.8%,-20.9%,u
Cc1ccc(S(=O)(=O)N2CCC(C(=O)N3Cc4ccccc4C3)CC2)cc1,>57,0.9%,8.7%,23.5%
O=C(CN(C(=O)CCC(=O)Nc1nccs1)c1ccccc1F)NCC1CCCO1 (stereo not drawn),>57,8.9%,3.6%,-3.9%
COc1ccccc1N1CCN(C(=O)c2sc3nc(-c4ccc(F)cc4)cn3c2C)CC1,>57,13.3%,15.8µM*,126.5%
CO[C@H]1COC(=O)C/C=C\[C@H](C)[C@H](OC)COC(=O)[C@@H](C)COC(=O)C/C=C\[C@@H]1C,x,x,-1.8%[8 µM],x
CCOC(=O)C1CCCN(c2c(NCCCN(C)Cc3ccccc3)c(=O)c2=O)C1 (stereo not drawn),>57,-2.7%,-11.3%,-4.0%
CCOC(=O)CCc1c(C)nc2c(c(C)nn2C(C)(C)C)c1C,>57,12.7%,u,3.98µM*[single pt active]
CC(=O)Nc1cccc(NC(=O)c2c(-c3ccccc3Cl)noc2C)c1,>57,2.2%,-7.4%,12.5%
O=C(CCCn1c(=O)[nH]c2ccccc2c1=O)N1CCN(c2ccccn2)CC1,>57,11.7%,11.9%,3.16µM*[single pt active]
C[C@@H](C(=O)Nc1ccc2ccccc2c1)[C@@H]1C[C@@]1(C)[C@@H](NS(=O)(=O)c1ccccc1)c1ccccc1,>57,0.8%,u,-13.7%
O=C(c1cc2ccccc2oc1=O)N1CCCN(C(=O)c2cc3ccccc3oc2=O)CC1,>57,2.3%,7.7%,6.0%
COc1cccc(-c2cc(N)nn2C(=O)Nc2ccc(Cl)cc2)c1,>57,13.8%,u,3.98µM*[single pt active]
O=C1/C(=C/c2ccccc2)[C@@H](NC2CCCCC2)c2ccccc21,x,-2.1%[5.75 µM],3.98µM*,9.0%[5.75 µM]
Cc1ncc(CO)c2cc(S(=O)(=O)c3ccc(F)cc3)c(=O)oc12,17*,13.2%,0.2%,3.98µM*[single pt active]
CCN(CC)CCCNC(=O)c1cc2c(=O)n(C)c3ccccc3c2n1C,x,9.4%,10µM*,u
Cn1c(Cn2c(=O)sc3ccccc32)nnc1SCC(=O)Nc1ccc(F)cc1,>57,10.5%,-5.9%,3.98µM*[single pt active]
Cn1c(SCC(=O)Nc2ccc(N3CCOCC3)c(Cl)c2)nnc1-c1ccccc1,>57,-2.7%,-25.6%,27.8%
COC(=O)c1ccccc1N=C(SC)N(C)C,>57,-1.1%,-25.0%,6.2%
CCCCn1c(NCc2ccccc2O)nc2ccccc21,>57,14.0%,-13.2%,3.98µM*[single pt active]
SMILES,SmPrx2 inh,AmpC det inh,Anthrax LT inh,AmpC nodet inh
CCCCn1c(NCCO)nc2ccccc21,>57,6.9%,0.7%,3.16µM*[single pt active]
O=C(CCSc1nnc2scc(-c3ccccc3)n12)Nc1nc(-c2ccccc2)ns1,>57,-4.3%,12.2%,5.01µM*
COc1cc(NS(=O)(=O)c2ccc(NC(=O)COc3ccccc3C)cc2)nc(OC)n1,>57,-1.4%,-11.6%,12.6µM*[single pt active]
COC(=O)NCc1cc2cc(Cl)ccc2[nH]1,>57,-4.4%,u,5.2%
Cc1ccc2cc(C#N)c(SCC(=O)NCc3ccco3)nc2c1,>57,6.7%,-16.9%,-24.4%
O=C(Cn1ncc2c(=O)oc3ccccc3c21)NCC1COc2ccccc2O1 (stereo not drawn),>57,12.9%,-2.6%,0.794µM*
COc1ccc2[nH]cc(CCNc3ncncc3-c3cccnc3)c2c1,>57,6.4%,-3.1%,10.0%
O=C(c1oc2ccccc2c1N1CCCCC1)N1CCCCC1,>57,-1.3%,3.2%,31.6%
COC(=O)c1ccc(-c2nc(-c3cccs3)no2)cc1,>57,13.7%,-15.8%,3.98µM*[single pt active]

# Compound activity: PubChem BioAssay, National Center for Advancing Translational Sciences (NCATS)
